Experimental data from PubChem BioAssay (EPA / NIEHS).
Results filed as inconclusive are left out. Calls of active or inactive are those of the source. Rule for the calls, unless noted: active = hit-call score of the fitted dose curve at least 0.9, where 1 is the maximum; inactive = score below 0.9.

Tests used:
[1] = molecular target: Paired box protein Pax-6 (Homo sapiens) (UniProt P26367); experiment: ATG_Pax6_CIS: Attagene CIS-FACTORIAL HepG2 Assay for human Paired Box 6 (PAX6) (AID 2282956); conditions: HepG2 CIS-FACTORIAL PAX6 reporter transcription, RNA readout; actives raise or lower the signal
Paired box protein Pax-6 (Homo sapiens), sequence (P26367 whole entry, looked up): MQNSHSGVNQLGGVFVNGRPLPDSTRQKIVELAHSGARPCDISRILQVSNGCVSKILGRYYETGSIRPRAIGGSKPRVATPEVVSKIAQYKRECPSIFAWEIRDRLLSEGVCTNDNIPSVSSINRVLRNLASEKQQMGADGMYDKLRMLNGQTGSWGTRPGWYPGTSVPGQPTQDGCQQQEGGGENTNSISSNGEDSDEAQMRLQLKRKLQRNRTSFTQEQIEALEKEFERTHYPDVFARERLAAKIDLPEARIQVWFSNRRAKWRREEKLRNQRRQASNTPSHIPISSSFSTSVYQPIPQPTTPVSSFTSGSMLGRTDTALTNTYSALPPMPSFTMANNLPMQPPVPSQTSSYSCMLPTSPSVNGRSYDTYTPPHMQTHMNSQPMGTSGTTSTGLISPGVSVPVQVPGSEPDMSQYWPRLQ
Summary of the method: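 Multiplexed cis-reporter HepG2 system; 24 h treatment; reporter mRNA read by RT-PCR/CE fluorescence; bidirectional fit vs DMSO.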

[2] = ATG_PXRE_CIS: Attagene CIS-FACTORIAL HepG2 Assay for human Pregnane X Receptor Element (PXRE) (AID 2282957); conditions: HepG2 Attagene CIS-FACTORIAL PXRE reporter, mRNA; actives raise or lower the signal
Summary of the method: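 Multiplexed cis-reporter assay in transiently transfected human HepG2 cells; 24 h chemical exposure. Reporter transcripts quantified by RT-PCR with fluorescent labeling and capillary electrophoresis.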

[3] = ATG_RORE_CIS: Attagene CIS-FACTORIAL HepG2 Assay for human RAR-related Orphan Receptor Element (RORE) (AID 2282959); conditions: HepG2 Attagene cis-factorial RORE reporter, mRNA; actives raise or lower the signal
Summary of the method: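 Fluorescence intensity of reporter-specific cDNA fragments, separated by capillary electrophoresis, gives the signal. Source: HepG2 liver cells transiently transfected with cis-element reporters and exposed 24 h; DMSO-normalized bidirectional fit.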

[4] = ATG_Sox_CIS: Attagene CIS-FACTORIAL HepG2 Assay for human SRY-box transcription factor (SOX) (AID 2282960); conditions: HepG2 Attagene cis-factorial SOX reporter, mRNA; actives raise or lower the signal
Summary of the method: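 After 24 h of chemical treatment, transfected HepG2 reporter cells are lysed for total RNA. Transcript levels come from RT-PCR with labelled primer extension and capillary electrophoresis, analysed bidirectionally versus DMSO.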

[5] = molecular target: Transcription factor Sp1 (Homo sapiens) (UniProt P08047); experiment: ATG_Sp1_CIS: Attagene CIS-FACTORIAL HepG2 Assay for human Specificity Protein 1 (Sp1) (AID 2282961); conditions: HepG2 Sp1 cis-reporter transcription, actives raise or lower the signal
Transcription factor Sp1 (Homo sapiens), sequence (P08047 whole entry, looked up): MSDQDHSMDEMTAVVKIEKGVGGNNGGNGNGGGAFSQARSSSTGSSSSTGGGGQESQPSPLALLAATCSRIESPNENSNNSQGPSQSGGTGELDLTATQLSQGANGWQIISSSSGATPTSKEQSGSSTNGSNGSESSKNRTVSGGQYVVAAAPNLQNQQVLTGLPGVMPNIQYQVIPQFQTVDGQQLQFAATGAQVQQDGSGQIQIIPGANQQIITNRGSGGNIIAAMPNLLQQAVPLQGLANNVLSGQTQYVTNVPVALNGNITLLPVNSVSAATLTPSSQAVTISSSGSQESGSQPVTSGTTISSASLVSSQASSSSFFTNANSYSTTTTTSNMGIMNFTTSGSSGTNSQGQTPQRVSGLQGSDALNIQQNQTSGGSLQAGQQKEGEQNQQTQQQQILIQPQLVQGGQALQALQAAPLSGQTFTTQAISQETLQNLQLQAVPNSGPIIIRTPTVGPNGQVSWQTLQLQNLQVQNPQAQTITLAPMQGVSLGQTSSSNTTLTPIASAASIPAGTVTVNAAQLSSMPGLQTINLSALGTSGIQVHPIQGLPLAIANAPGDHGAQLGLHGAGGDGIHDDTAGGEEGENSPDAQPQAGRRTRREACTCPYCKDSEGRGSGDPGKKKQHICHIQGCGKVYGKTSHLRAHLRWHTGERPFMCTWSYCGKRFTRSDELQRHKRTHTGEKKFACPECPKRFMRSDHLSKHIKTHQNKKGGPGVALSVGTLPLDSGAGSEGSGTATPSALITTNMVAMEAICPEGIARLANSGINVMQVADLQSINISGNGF
Summary of the method: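 Sp1-driven reporter mRNA, read as capillary electrophoresis fluorescence after RT-PCR, in transiently transfected HepG2 cells dosed for 24 h; signal change in either direction relative to DMSO.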

[6] = ATG_SREBP_CIS: Attagene CIS-FACTORIAL HepG2 Assay for human Sterol Regulatory Element Binding (SREBP) (AID 2282962); conditions: HepG2 Attagene cis-factorial SREBP reporter, mRNA; actives raise or lower the signal
Summary of the method: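 mRNA induction of transfected cis-promoter reporters in HepG2 cells, 24 h post-dose. Detection: RT-PCR with 6-FAM-labelled products, HpaI digest, capillary electrophoresis. DMSO served as negative control and baseline.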

[7] = molecular target: Signal transducer and activator of transcription 3 (Homo sapiens) (UniProt P40763); experiment: ATG_STAT3_CIS: Attagene CIS-FACTORIAL HepG2 Assay for human Signal Transducer and Activator of Transcription 3 (STAT3) (AID 2282963); conditions: HepG2, Attagene cis-factorial STAT3 reporter transcription; actives raise or lower the signal
Signal transducer and activator of transcription 3 (Homo sapiens), sequence (P40763 whole entry, looked up): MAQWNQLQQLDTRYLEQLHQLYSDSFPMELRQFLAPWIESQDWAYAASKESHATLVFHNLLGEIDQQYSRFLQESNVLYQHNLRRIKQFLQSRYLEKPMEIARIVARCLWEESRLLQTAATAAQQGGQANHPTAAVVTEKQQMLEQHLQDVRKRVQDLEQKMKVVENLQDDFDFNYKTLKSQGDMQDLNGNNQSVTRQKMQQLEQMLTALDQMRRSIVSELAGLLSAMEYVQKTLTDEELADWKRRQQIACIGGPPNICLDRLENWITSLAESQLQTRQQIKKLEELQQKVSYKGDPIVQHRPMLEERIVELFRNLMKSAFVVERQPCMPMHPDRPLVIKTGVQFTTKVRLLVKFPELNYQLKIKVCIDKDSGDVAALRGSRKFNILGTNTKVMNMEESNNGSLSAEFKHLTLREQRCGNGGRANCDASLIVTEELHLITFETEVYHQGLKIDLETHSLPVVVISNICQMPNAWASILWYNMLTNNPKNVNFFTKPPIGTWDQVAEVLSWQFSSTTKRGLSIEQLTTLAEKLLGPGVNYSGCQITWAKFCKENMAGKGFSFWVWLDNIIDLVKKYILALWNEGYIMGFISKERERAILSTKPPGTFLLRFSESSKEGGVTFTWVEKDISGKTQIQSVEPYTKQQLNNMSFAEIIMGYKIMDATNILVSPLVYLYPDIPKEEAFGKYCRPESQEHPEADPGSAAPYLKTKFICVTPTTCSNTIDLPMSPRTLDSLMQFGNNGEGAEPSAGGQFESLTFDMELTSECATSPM
Summary of the method: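 HepG2 cells transiently transfected with cis-element-driven multiple reporter transcription units; after 24 h chemical exposure, reporter mRNA measured by RT-PCR, 6-FAM primer-extension labelling, HpaI digestion and capillary electrophoresis. Bidirectional fitting versus DMSO baseline.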

[8] = ATG_TA_CIS: Attagene CIS-FACTORIAL HepG2 Assay for human TA Basal Promoter (AID 2282964); conditions: HepG2 Attagene CIS-factorial TA basal promoter reporter; actives raise or lower the signal
Summary of the method: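 Transient MRTU transfection of HepG2 preceded 24 h compound exposure. Reporter mRNA levels were then read by RT-PCR with capillary electrophoresis, and this background-control endpoint was fitted bidirectionally to DMSO.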

[9] = ATG_TCF_b_cat_CIS: Attagene CIS-FACTORIAL HepG2 Assay for human T-Cell-Factor with beta-catenin (TCF/b-cat) (AID 2282965); conditions: HepG2 TCF/beta-catenin cis-reporter transcription, actives raise or lower the signal
Summary of the method: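 HepG2 cells transiently transfected with multiple cis-promoter-regulated reporter transcription units, so endogenous transcription factor activity is measured. Reporter mRNA read 24 hours after dosing by RT-PCR, fluorescent labelling and capillary electrophoresis; bidirectional fitting against DMSO.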

[10] = ATG_TAL_CIS: Attagene CIS-FACTORIAL HepG2 Assay for human TAL Basal Promoter (AID 2282966); conditions: HepG2 Attagene cis-factorial TAL promoter reporter; actives raise or lower the signal;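 note: background control endpoint measuring basal TAL promoter reporter mRNA not a specific factor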
Summary of the method: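 Steps: transfect HepG2 with multiple reporter transcription units; dose 24 h; isolate RNA, reverse-transcribe, PCR-amplify, label with 6-FAM, digest with HpaI; resolve by capillary electrophoresis. Bidirectional fitting against DMSO baseline.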

[11] = ATG_TGFb_CIS: Attagene CIS-FACTORIAL HepG2 Assay for human Transforming Growth Factor (TGF) (AID 2282967); conditions: HepG2 Attagene CIS TGFb reporter, mRNA transcription; actives raise or lower the signal
Summary of the method: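 After a 24-hour incubation with compound, transfected HepG2 cells were lysed for RNA; reporter cDNA was amplified, fluorescently end-labeled and separated by CE. DMSO served as baseline for bidirectional fits.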

[12] = ATG_VDRE_CIS: Attagene CIS-FACTORIAL HepG2 Assay for human Vitamin D Receptor Element (VDRE) (AID 2282968); conditions: HepG2 VDRE cis-reporter transcription, actives raise or lower the signal
Summary of the method: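 HepG2 cells transiently transfected with cis-element reporter units, dosed 24 h; reporter mRNA measured by RT-PCR, 6-FAM labeling, HpaI digestion and capillary electrophoresis. Activity fitted bidirectionally against DMSO baseline.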

[13] = molecular target: Nuclear receptor subfamily 1 group I member 3 (Homo sapiens) (UniProt Q14994); experiment: ATG_CAR_TRANS: Attagene TRANS-FACTORIAL HepG2 Assay for human Constitutive Androstane Receptor (CAR) (AID 2282969; active = hit-call score of the fitted dose curve at least 0.9, where 1 is the maximum;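 note: activators raise reporter mRNA above DMSO so AC50 marks induction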); conditions: HepG2 Attagene TRANS-FACTORIAL CAR reporter
Nuclear receptor subfamily 1 group I member 3 (Homo sapiens), sequence (Q14994 whole entry, looked up, the tested form may be a part): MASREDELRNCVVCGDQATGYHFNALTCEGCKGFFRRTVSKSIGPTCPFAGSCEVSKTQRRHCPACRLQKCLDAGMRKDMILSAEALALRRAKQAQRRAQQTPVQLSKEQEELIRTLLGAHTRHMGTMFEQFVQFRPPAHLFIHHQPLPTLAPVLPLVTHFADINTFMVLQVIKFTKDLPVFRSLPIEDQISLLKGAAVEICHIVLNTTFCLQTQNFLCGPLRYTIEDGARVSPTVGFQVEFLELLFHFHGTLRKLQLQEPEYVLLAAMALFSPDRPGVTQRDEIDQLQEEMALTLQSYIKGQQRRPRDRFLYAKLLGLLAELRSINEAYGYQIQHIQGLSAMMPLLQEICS
Summary of the method: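 HepG2 cells transiently transfected with multiplexed GAL4-UAS reporter units expressing chimeric NR-Gal4 proteins; compound exposure 24 h. Reporter mRNA measured by RT-PCR, 6-FAM labelling, HpaI digestion and capillary electrophoresis; gain-of-signal fitted against DMSO baseline.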

[14] = molecular target: Estrogen receptor (Homo sapiens) (UniProt P03372); experiment: ATG_ERa_TRANS: Attagene TRANS-FACTORIAL HepG2 Assay for human Estrogen Receptor alpha (ERa) (AID 2282970; active = hit-call score of the fitted dose curve at least 0.9, where 1 is the maximum); conditions: HepG2 Attagene TRANS ERa GAL4 reporter, mRNA
Estrogen receptor (Homo sapiens), sequence (P03372 whole entry, looked up, the tested form may be a part): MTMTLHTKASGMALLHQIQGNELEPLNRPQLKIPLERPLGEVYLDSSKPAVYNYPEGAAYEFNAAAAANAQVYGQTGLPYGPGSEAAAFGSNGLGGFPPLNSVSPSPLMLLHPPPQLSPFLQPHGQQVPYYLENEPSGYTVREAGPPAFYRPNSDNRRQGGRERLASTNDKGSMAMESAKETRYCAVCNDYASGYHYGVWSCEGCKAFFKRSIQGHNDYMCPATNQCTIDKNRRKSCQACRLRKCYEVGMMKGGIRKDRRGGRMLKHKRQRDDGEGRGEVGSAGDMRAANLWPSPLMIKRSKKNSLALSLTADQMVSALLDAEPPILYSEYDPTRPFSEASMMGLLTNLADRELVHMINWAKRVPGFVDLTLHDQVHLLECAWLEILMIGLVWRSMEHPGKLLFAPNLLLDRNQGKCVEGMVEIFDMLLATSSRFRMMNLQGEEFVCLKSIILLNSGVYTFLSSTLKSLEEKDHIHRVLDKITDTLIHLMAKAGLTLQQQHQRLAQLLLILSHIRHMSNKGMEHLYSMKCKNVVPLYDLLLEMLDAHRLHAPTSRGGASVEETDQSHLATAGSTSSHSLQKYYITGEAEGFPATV
Summary of the method: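 Multiplexed cell-based reporter format in HepG2: chimeric ERa-Gal4 protein drives GAL4-UAS reporter transcription. Fluorescent reporter mRNA quantified by capillary electrophoresis 24 hours after dosing; endpoint fitted as signal gain against DMSO.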

[15] = molecular target: X-box-binding protein 1 (Homo sapiens) (UniProt P17861); experiment: ATG_Xbp1_CIS: Attagene CIS-FACTORIAL HepG2 Assay for human X-box Binding Protein 1 (XBP1) (AID 2282972); conditions: HepG2 XBP1 cis-element reporter, Attagene multiplex; actives raise or lower the signal
X-box-binding protein 1 (Homo sapiens), sequence (P17861 whole entry, looked up, the tested form may be a part): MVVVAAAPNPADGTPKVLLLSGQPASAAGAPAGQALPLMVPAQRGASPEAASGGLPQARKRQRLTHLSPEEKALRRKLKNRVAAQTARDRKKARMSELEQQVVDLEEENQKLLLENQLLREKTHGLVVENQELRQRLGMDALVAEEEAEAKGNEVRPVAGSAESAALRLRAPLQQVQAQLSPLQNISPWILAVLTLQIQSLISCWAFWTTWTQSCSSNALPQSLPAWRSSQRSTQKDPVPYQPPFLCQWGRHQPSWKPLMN
Summary of the method: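 Fluorescence-labelled cDNA fragments from reporter transcripts, separated by capillary electrophoresis, give the signal. Source: HepG2 cells transfected with promoter-driven reporter units, harvested 24 h post-dose. DMSO served as reference for bidirectional curve fitting.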

[16] = ATG_PPRE_CIS: Attagene CIS-FACTORIAL HepG2 Assay for human Peroxisome Proliferator-activated Response Element (PPRE) (AID 2282958); conditions: HepG2 PPRE cis-element reporter, Attagene transcription factor profiling; actives raise or lower the signal
Summary of the method: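 Multiplexed reporter transcription units under cis-regulatory promoters were transfected into HepG2 cells to capture endogenous factor activity. A 24 h incubation preceded RNA isolation and fluorescent RT-PCR fragment analysis.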

[17] = ATG_GAL4_TRANS: Attagene TRANS-FACTORIAL HepG2 Assay for GAL4 (Internal Marker) (AID 2282976; active = hit-call score of the fitted dose curve at least 0.9, where 1 is the maximum); conditions: HepG2 Attagene TRANS GAL4 internal marker reporter
Summary of the method: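 Liver HepG2 line bearing multiplexed GAL4-UAS reporter constructs; 24 h chemical treatment. Transcripts were quantified as fluorescent fragments on capillary electrophoresis after RT-PCR and HpaI cut, with activity fitted upward from DMSO.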

Measured: AC50

O=C(O)Cn1c(=O)n(Cc2ccc(Br)cc2F)c(=O)c2ccc(Cl)cc21
active: [2] 8.54 µM | [12] 27 µM
not listed: [16] | [17]
inactive: all other assays above

CCCCCCCCCCCO
not listed: [9] | [13]
inactive: all other assays above

COc1cc(C(=O)NC2CCN(C)CC2)ccc1Nc1ncc2c(n1)N(C1CCCC1)CC(F)(F)C(=O)N2C
active: [1] 3.75 µM | [2] 1.01 µM | [3] 3.55 µM | [5] 0.525 µM | [6] 1.56 µM | [12] 3.09 µM | [15] 2.31 µM
inactive: [16] | [4] | [7] | [8] | [10] | [11] | [14]
